Experimental data as given in PubChem BioAssay (EPA / NIEHS).
Activity calls are given as the source filed them. Rule for the calls: active = hit-call score of the fitted dose curve at least 0.9, where 1 is the maximum; inactive = score below 0.9.

assay: CCTE_Shafer_MEA_acute_network_burst_percentage: CCTE's Neural Acute Assay for Percentage of Network Bursts, Shafer Lab (AID 2284022);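 note: curves fitted for loss so actives lower network burst percentage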
Method: CCTE_Shafer_MEA_acute assay is conducted using Axion Biosystems 48 well microelectrode array (MEA) plates and Maestro recording system. Each well of the MEA plate contains a grid of 16 microelectrodes embedded in the culture surface. Electrically active cells, such as neurons, can be cultured over the electrodes, and electrical activity in these cells can be recorded extracellularly. The spontaneous firing of neurons is captured from each electrode on a microsecond timescale providing both temporally and spatially precise data. […] The CCTE_Shafer_MEA_acute assay uses primary cultures of rat cortical neurons. As these cultures mature over time, neural networks develop functional activity and form cohesive networks in which electrical activity can be highly coordinated. Baseline 40-minute recordings are made on days post-plating 13 or 15, followed by a secondary 40-minute recording after chemical exposure.CCTE_Shafer_MEA_acute_network_burst_percentage is a component of the CCTE_Shafer_MEA_acute assay. It measures the percent of spikes (action potential firings) in network bursts (temporally-clustered groups of spikes across multiple electrodes) as the number of spikes occuring in network bursts divided by the total number of spikes during a recording in a microelectrode array (MEA) using Axion Biosystems Maestro 768 channel amplifier with the AxIS adaptive spike detector. The recordings before and after chemical treatment are used to calculate a percent change in the network burst percentage in each well.Data from the assay component CCTE_Shafer_MEA_acute_network_burst_percentage was analyzed into 1 assay endpoint. This assay endpoint, CCTE_Shafer_MEA_acute_network_burst_percentage, was analyzed in the negative analysis fitting direction relative to DMSO as the negative control and baseline of activity. Using a type of functional reporter, gain or loss-of-signal activity can be used to understand electrical activity.
Spontaneous activity in the cortical cultures was recorded using an Axion Biosystems Maestro 768 channel amplifier and Axion Integrated Studios (AxIS) v1.8 (or later) software. The amplifier recorded from all channels simultaneously (gain = 1200 x; sampling rate = 12.5 kHz/channel): raw signals were filtered with a Butterworth band-pass filter (300-5000 Hz), which filters out slower local field potentials leaving only fast potentials, i.e., "spikes", arising from extracellular currents associated with action potentials (Pine 2006; Wheeler and Nam 2011). On-line spike detection of filtered signals was conducted with the AxIS adaptive spike detector, using a threshold of 8x the root mean squared (rms) noise on each channel. Any electrodes with rms noise levels greater than 5 uV were grounded (e.g., no data were recorded). Once grounded, an electrode was grounded for the duration of the experiment. All recordings were conducted at 37 C. Wells were deemed usable if on the day of the exposure >/= 10 electrodes were active (defined as >/= 5 spikes/min). On DIV 13 or 15, a minimum of three wells from one cortical culture preparation were treated with each compound (0.03-40 uM). Prior to recording baseline activity, each mwMEA plate was placed in the Maestro at 37 C and allowed to sit for 20 min while firing rates stabilized. Baseline activity (40 min) was recorded before the addition of each compound. An additional 40 min of spontaneous activity was recorded in the presence of each compound. Changes in network parameters relative to baseline were assessed following compound treatment.

Compound	outcome	AC50
OC1OC[C@@H](O)[C@H](O)[C@H]1O (stereo partly specified)	inactive	–
CC[Si](OC(C)=O)(OC(C)=O)OC(C)=O	inactive	–
C=CCOC(=O)CCC1CCCCC1	inactive	–
CC(=O)[C@H]1CC[C@H]2[C@@H]3CC=C4C[C@@H](O)CC[C@]4(C)[C@H]3CC[C@]12C	–	0.0267 µM (active)
Nc1cc([N+](=O)[O-])ccc1O	–	15 µM (active)
CCC(=O)OCc1ccccc1	inactive	–
C[C@H]1C[C@@H]2[C@H]([C@@H](O)C[C@@]3(C)[C@H]2CC[C@]3(O)C(=O)CO)[C@@]2(C)C=CC(=O)C=C12	inactive	–
C=C[Si](OCC)(OCC)OCC	inactive	–
NCCNCCN	inactive	–
CN(C)C(=N)N=C(N)N	inactive	–
Cc1cc(C2(c3cc(C)c(O)cc3C)OS(=O)(=O)c3ccccc32)c(C)cc1O	inactive	–
CCCCCCCCC=O	inactive	–
CC(=O)OCCC(C)CC(C)(C)C (stereo unspecified)	inactive	–
OC[C@H]1O[C@H](O[C@]2(CCl)O[C@H](CCl)[C@@H](O)[C@@H]2O)[C@H](O)[C@@H](O)[C@H]1Cl	inactive	–
CC(C)(COC(=O)c1ccccc1)COC(=O)c1ccccc1	inactive	–
COc1cc(C=O)ccc1OC(=O)C(C)C	inactive	–
